Reference: PubChem BioAssay (NCATS)
Results filed as inconclusive are left out. Active and inactive are the calls of the source. Calls come from the whole dose curve; as a rule, active = well fitted curve in either direction with a large enough effect (not every such curve was filed as active); inconclusive = small, poorly fitted or top-dose-only effect, or another doubt; inactive = flat fitted curve, though single readings scatter.

assay: NFAT Signaling Pathway (AID 444); details: Jurkat NFAT-bla M1, carbachol, beta-lactamase ratio, 5 h; at 17.2 µM (top of the series) unless noted;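 note: carbachol stimulus at about its EC50 of 1 µM final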
Procedure, shortened: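 Read-out: CCF4 FRET ratio (460 nm/530 nm) after 1 h RT dye loading, used for %activity and AC50 from titration series. Cells: Jurkat NFAT-β-lactamase/M1 line, treated with compound plus 1 uM carbachol for 5 h, 37 °C.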
% is set by controls: 0 for no effect and ±100 for the full control effect.

SMILES | activity change, negative = inhibition
O=C(O)CN(c1ccccc1)C1SC(=O)NC1=O (stereo unspecified) | 20.4% (inactive)
Cc1[nH]c2ccc(F)cc2c(=O)c1SC(F)(F)C(F)C(F)(F)F (stereo unspecified) | 10.1% (inactive)
CCC1(C)Cc2c(sc3nc4n(c(=O)c23)CCS4)CO1 (stereo unspecified) | -16.6% (inactive)
CN(C)c1ccc(O)c2c1CC1CC3[C@@H](N(C)C)C(=O)C(C(N)=O)=C(O)[C@]3(O)C(=O)C1=C2O (stereo partly specified) | 8.29% (inactive)
COc1ccccc1-n1c(=O)c2c3c(sc2n2c(SC(C)C)nnc12)CCC3 | -27.1% (inactive)
O=S(=O)(c1cccc2nsnc12)N1CCN(C/C=C/c2ccccc2)CC1 | -13.3% (inactive)
Cc1ccc(-c2nn(C)c(=O)c3ccccc23)cc1CN1CCOCC1 | -19.8% (inactive)
CCCCCOC(=O)Cc1c(C)nc(-c2ccccc2)[nH]c1=O | 8.16% (inactive)
C=CCOC(=O)C1=C(C)OC(N)=C(C#N)C1c1ccoc1 (stereo unspecified) | -14.1% (inactive)
CCOC(=O)c1c(C)oc2ccc(OCC(=O)C(C)(C)C)cc12 | 2.59% (inactive)
CCOc1ccc(-n2c(SCc3ccc(C#N)cc3)nnc2-c2cccnc2)cc1 | 6.12% (inactive)
Cc1cc(=O)oc2cc(OCCSCCN3CCOCC3)ccc12 | 3.73% (inactive)
CCOC(=O)N1CCN(C2OC(=O)c3ccccc32)CC1 (stereo unspecified) | 27.2% (inactive)
CCc1cccc(CC)c1N(COC)C(=O)Cn1nnc2ccccc21 | 10% (inactive)
CCCOc1ccc(C2NC(=O)NC2=O)cc1 (stereo unspecified) | 9.35% (inactive)
Cc1c(Cl)cccc1N1C(=O)C2ON(c3ccccc3)C(c3cccnc3)C2C1=O (stereo unspecified) | 0.827% (inactive)
